Source: PubChem (University of Kansas High Throughput Screening Laboratory)
Pf apPOL inh – Pf-apPOL DNA polymerase inhibition; Recombinant Pf-apPOL, molecular beacon fluorescence, 1.5 h; AID 1794808; inhibition, % at 10 µM; hit rate 0.25% among 210,000
mHTT-CaM PPI inh – inhibitors of human mutant huntingtin-calmodulin interaction; inhibition, % at 15 µM; hit rate 3.6% among 190,000; AlphaScreen His-mHTT/GST-CaM binding, luminescence; AID 1671202; P42858;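 also: 0% = both proteins with DMSO and 100% = one protein alone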
Target sequence (P42858 whole entry, looked up, stated change not applied): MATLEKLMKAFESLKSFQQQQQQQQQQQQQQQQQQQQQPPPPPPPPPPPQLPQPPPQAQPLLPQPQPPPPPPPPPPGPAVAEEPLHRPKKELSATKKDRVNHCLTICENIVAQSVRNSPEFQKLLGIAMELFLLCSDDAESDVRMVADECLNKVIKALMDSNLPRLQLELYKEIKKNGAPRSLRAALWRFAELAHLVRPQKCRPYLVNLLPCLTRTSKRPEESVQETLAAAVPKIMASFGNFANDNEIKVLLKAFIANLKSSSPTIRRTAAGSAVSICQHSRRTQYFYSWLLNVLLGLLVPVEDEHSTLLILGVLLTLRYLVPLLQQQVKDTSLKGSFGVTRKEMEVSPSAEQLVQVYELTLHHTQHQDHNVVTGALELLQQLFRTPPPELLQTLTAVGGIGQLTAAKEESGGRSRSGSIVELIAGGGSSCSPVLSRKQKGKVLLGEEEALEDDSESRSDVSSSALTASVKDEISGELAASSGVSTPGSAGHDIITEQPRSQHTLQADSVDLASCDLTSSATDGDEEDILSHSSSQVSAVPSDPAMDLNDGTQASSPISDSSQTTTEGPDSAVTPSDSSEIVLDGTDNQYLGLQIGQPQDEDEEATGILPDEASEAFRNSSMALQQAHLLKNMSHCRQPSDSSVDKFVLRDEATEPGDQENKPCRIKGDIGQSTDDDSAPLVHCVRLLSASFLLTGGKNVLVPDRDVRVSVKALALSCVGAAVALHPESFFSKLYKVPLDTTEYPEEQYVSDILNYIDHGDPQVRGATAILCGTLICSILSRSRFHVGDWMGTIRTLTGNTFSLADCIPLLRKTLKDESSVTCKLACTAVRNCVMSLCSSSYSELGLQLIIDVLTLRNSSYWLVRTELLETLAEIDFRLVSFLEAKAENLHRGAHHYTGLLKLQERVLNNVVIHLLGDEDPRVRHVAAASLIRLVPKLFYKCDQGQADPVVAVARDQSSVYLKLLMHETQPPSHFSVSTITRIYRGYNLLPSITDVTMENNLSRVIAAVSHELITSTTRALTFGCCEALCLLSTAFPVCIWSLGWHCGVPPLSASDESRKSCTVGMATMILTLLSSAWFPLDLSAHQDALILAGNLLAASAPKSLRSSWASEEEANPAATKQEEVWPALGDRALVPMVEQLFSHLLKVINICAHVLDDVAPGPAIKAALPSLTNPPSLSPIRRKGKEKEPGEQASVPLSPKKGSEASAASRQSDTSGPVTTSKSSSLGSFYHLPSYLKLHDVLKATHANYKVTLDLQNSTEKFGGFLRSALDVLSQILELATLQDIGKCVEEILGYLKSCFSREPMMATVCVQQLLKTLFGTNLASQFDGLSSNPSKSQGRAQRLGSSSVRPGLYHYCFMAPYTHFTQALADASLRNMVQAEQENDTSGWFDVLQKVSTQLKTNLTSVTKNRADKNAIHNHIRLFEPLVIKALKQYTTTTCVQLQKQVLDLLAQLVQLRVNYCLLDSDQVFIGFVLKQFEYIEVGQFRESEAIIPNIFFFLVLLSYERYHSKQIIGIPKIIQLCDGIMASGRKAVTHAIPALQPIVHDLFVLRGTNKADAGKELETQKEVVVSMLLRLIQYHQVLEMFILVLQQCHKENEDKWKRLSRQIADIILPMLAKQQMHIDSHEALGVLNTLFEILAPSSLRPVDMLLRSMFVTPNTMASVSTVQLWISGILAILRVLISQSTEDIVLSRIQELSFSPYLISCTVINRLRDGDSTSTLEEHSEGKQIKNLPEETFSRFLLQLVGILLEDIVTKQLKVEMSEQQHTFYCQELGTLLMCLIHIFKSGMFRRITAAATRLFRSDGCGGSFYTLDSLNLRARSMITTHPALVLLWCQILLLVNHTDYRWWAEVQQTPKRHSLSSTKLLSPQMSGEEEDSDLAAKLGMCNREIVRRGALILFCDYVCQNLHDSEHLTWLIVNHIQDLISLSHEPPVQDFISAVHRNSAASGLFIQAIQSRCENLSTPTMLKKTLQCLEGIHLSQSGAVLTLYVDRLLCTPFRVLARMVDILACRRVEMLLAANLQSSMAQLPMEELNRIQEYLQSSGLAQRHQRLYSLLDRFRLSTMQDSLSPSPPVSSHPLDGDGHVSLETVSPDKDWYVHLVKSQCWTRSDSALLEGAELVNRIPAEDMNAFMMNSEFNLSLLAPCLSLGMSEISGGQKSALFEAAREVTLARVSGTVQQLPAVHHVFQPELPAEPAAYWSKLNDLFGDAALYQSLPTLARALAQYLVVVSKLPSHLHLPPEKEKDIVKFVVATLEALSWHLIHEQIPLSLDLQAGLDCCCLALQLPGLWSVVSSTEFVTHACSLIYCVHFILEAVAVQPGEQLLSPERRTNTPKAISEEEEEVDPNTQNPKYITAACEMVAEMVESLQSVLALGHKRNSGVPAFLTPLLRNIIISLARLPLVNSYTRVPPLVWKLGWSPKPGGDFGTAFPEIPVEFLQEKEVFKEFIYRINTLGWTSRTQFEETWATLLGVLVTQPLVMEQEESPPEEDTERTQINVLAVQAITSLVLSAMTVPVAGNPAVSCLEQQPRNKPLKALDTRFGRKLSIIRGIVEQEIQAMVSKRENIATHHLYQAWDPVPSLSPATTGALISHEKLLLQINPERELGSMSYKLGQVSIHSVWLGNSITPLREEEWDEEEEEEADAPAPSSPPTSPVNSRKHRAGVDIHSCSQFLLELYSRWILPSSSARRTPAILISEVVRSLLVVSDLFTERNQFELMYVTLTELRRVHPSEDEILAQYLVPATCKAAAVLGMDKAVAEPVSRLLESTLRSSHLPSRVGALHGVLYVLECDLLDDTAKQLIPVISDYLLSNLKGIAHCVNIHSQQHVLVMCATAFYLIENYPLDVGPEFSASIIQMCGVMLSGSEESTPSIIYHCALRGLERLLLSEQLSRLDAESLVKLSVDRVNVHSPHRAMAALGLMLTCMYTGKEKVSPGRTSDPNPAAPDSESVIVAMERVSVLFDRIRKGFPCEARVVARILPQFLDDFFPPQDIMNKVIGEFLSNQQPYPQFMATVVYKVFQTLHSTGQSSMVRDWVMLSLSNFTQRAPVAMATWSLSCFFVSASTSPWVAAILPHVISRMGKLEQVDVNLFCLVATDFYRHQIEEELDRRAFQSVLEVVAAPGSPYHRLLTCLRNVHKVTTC
* = called active by the depositor; . = not tested or not shown. The full list was thinned out, with hits kept by preference. Rule as the data show it: active = inhibition above about 50%; inactive = the rest.

SMILES	Pf apPOL inh	mHTT-CaM PPI inh
Cc1noc(C)c1C(=O)Oc1ccc(C(C)(C)C)cc1	-5	.
CCN(CC)Cc1c(O)ccc2c1OC(=Cc1c[nH]c3ccccc13)C2=O	-31	72*
O=C(c1ccccc1)N1CCCC2(CC(c3cccnc3)=CO2)C1 (centres undefined)	-10	97*
O=[N+]([O-])c1cccc(C2Nc3c(cccc3C(F)(F)F)C3C=CCC32)c1 (centres undefined)	1	58*
CC(=O)C1=C(C)NC(SCC(=O)c2cccc(Cl)c2)=C(C#N)C1c1sccc1C (centres undefined)	100*	-48
CCn1cc(CN2CCC(C(=O)NCc3cccc(OC)c3)CC2)c2cc(Cl)ccc21	2	26
Cc1ccc(S(=O)(=O)N2CCC(CCNC(=O)Nc3cc(F)ccc3F)CC2)cc1	-5	42
COc1cc(C2C(C#N)=C(N)Oc3n[nH]c(-c4cccs4)c32)cc(OC)c1O (centres undefined)	7	19
Cc1ccc2nc3c(cc(C(=O)NCc4ccccc4)c(=N)n3C3CCCC3)c(=O)n2c1	-4	0
Cc1nc2c(C(=O)NC3CCCC3)cnn2c(C)c1Cc1ccc(Cl)cc1	-9	-6
O=C(Nc1ccccc1)N1CCc2[nH]cnc2C1c1ccccn1 (centres undefined)	-3	51*
CCOc1ccc(C(Nc2ccccn2)c2ccc3ccc(C)nc3c2O)cc1C (centres undefined)	25	75*
CC1=C(C(=O)Nc2cccc(C(F)(F)F)c2)C(c2ccccn2)C2=C(CC(C)(C)CC2=O)N1 (centres undefined)	-9	-2
CC1CCN(C(=O)C2c3ccccc3CCN2CC(=O)Nc2cccc(Cl)c2)CC1 (centres undefined)	0	59*
C=C1CCN([C@@H](CC(C)C)C(=O)N2CCOCC2)S(=O)(=O)c2ccccc21	-1	9
C=CCn1c(N=Cc2ccc(N(C)C)cc2)nc2ccccc21	3	71*
CN(Cc1ccccc1)S(=O)(=O)c1ccc2[nH]c3c(c2c1)CCCC3	-4	71*
O=C(c1ccc2ncnc(N3CCCCC3)c2c1)N1CCC(N2CCCCC2)CC1	-8	2
CCCCN(CC)c1ccc(-c2nc(-c3ccc(OC)cc3)no2)cn1	4	-12
COc1cc(C=NC(C#N)=C(C#N)NCC(C)(C)C)cc(Br)c1O	-60	.
CC(C)(C)N=C1Nc2ccccc2NC12CCCN(C(=O)c1cccc(F)c1)C2 (centres undefined)	4	15
OCCNc1nc(N2CCCCC2)nc(N2CCCCC2)n1	.	-13
Cc1ccc2nc(/C(C#N)=C/c3ccc([N+](=O)[O-])o3)[nH]c2c1	-2	-6
Cc1cc(C)c(C)c(S(=O)(=O)N2CCC(c3c[nH]c4c(C)cccc34)CC2)c1C	-5	50*
COc1nc(-c2ccccc2)c2cc(Br)ccc2n1	-3	-8
SMILES	Pf apPOL inh	mHTT-CaM PPI inh
COc1cccc(C2CC(c3ccc(I)cc3)Nc3ncnn32)c1OC (centres undefined)	-4	34
Fc1ccc(NC/C=C/c2ccco2)cc1Cl	-2	91*
Cc1noc(-c2cccnc2N2CCCN(C(=O)Cc3cccc(F)c3)CC2)n1	6	0
COc1ccc(/C=C2/N=C(c3ccc(-c4ccccc4)cc3)OC2=O)c(OC)c1OC	-3	1
Cc1c(Cl)c([N+](=O)[O-])nn1CCCC(=O)Nc1sc2c(c1C#N)CCCCC2	-6	6
O=C1C(=Cc2ccccn2)Oc2cc(O)ccc21	-3	2
CCCCn1c(-c2ccc(S(=O)(=O)N3CCOCC3)cc2)csc1=Nc1ccccc1	-5	12
CC(=O)Nc1ccc(CNc2ccc3c(c2)CCC3)cc1	4	39
CC1=NN(c2ccccc2)C(=O)/C1=C/c1ccc(-c2ccc(Cl)c(C(=O)O)c2)o1	-3	77*
Cc1ccc(C2=NN(C(=O)CN3CCOCC3)C(c3ccc(Cl)cc3)C2)cc1C (centres undefined)	1	15
O=C(Cc1cccs1)NCCOc1ccc2nnc(-c3ccc(F)cc3)n2n1	3	-4
Nc1ccc(Oc2ccc(N)c(N)c2)cc1	-10	88*
COc1ccc(C=Nc2ccc(C)cc2C)cc1O	8	7
CCOc1cccc2c1OC(c1ccc(OC)cc1)N1N=C(c3ccc(C)o3)CC21 (centres undefined)	-14	81*
O=C(O)c1nnn(-c2ccc3c(c2)CCC3)c1-c1cccnc1	2	-1
O=C1OCCN1C(=O)[C@H]1[C@H](c2ccccc2)C(c2ccccc2)=NN1c1ccccc1	2	-54
O=C(Nc1ccc(NC(=O)C2CCCC2)cc1)C1CCCC1	-3	7
Cc1ccc(N2C(=O)NC(=O)/C(=C\c3cc(Br)c(O)cc3O)C2=O)cc1	0	-28
O=C1C(Nc2cccc(I)c2)=C(N2CCCCC2)C(=O)c2ccccc21	24	92*
CCCC1c2cccn2CCN1C(=O)Nc1cccc(C(F)(F)F)c1 (centres undefined)	-4	55*
Cc1ccc(CN2CCN(c3ccc([N+](=O)[O-])cc3)CC2)s1	-4	16
COc1ccccc1Oc1coc2cc(OC(=O)C(C)C)ccc2c1=O	-2	100*
Cc1ccccc1N1C(=O)C2C(C1=O)C1(C(C)C)C=CC2(C)CC1 (centres undefined)	-2	-14
Cc1[nH]nc2c1C(c1ccc(-c3ccccc3Cl)o1)C(C#N)=C(N)O2 (centres undefined)	-3	50*
O=C(Cn1c2c(c3ccccc31)CCC2)Nc1cc(F)ccc1F	-2	76*
SMILES	Pf apPOL inh	mHTT-CaM PPI inh
CC1CCCN(c2cc(C(=O)NC3CCc4ccccc43)c3ccccc3n2)C1 (centres undefined)	7	-8
COc1ccc(-c2cc(C(F)(F)F)n3nc(-c4cccs4)cc3n2)cc1OC	-12	.
Cc1cc2[nH]c(C(=O)Nc3cc(F)ccc3C)c(CN(C)C)c2s1	0	-1
COc1cc(CN2CCc3c([nH]c4ccccc34)C2)c([N+](=O)[O-])cc1OC	-3	66*
O=C(CSc1nc(=O)[nH]c2c1CCC2)c1ccc(Cl)cc1	76*	36
Cc1cccc(C(=O)Nc2nnc3ccccn23)c1	-7	22
O=C(Nc1cccc2cccnc12)c1cccc([N+](=O)[O-])c1	1	-1
CC(=O)N1CCc2sc(C(=O)NCc3cccc(Cl)c3)cc2C1	-4	5
COc1ccc(Cl)cc1NC(=O)c1c(NCc2ccncc2)sc2c1CCC(C)C2 (centres undefined)	-15	73*
O=C(NCc1n[nH]c(=O)c2ccccc12)c1cc(-c2ccco2)[nH]n1	78*	31
c1ccc(-c2csc(NCc3ccco3)n2)nc1	-18	99*
COc1cc(NS(=O)(=O)c2ccc(NC(=O)c3ccc(F)cc3)cc2)nc(OC)n1	41	1
COc1ccccc1C(=O)Nc1ccc2nc(N3CCN(C)CC3)cc(C)c2c1	-7	0
COc1ccccc1/C=C1\C(=O)Nc2ccc(Cl)cc21	-1	24
CC(=O)N1CCN(c2nc3c(s2)CC(C(=O)Nc2ccccc2)CC3)CC1 (centres undefined)	-1	28
O=C1Nc2ccccc2C1=Nc1ccc(C(=O)c2ccccc2)cc1	0	3
COc1cccc(C2CC(c3cccc(F)c3)n3nnnc3N2)c1 (centres undefined)	-2	-6
